The values below come from PubChem BioAssay (NCATS).

In test [1] the target is Lysosomal acid glucosylceramidase (Homo sapiens) (UniProt P04062). The test can be described thus: Glucocerebrosidase-p2 (AID 348; in the data active means potency below about 10 µM; further: potency means the concentration at half of the fitted maximal effect). As to conditions: purified GBA, blue fluorogenic substrate, 40 min. An outline of the steps: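 Normal human glucocerebrosidase (0.2 nM) with blue fluorogenic substrate (80 uM final) in citrate/phosphate pH 5.9 with 10mM sodium taurocholate, 0.01% tween-20; 40 min RT, NaOH/glycine stop; fluorescence Ex 365/Em 440; AC50 from a titration from 0.6 nM upwards.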
Chain of Lysosomal acid glucosylceramidase (Homo sapiens) (P04062 whole entry, looked up): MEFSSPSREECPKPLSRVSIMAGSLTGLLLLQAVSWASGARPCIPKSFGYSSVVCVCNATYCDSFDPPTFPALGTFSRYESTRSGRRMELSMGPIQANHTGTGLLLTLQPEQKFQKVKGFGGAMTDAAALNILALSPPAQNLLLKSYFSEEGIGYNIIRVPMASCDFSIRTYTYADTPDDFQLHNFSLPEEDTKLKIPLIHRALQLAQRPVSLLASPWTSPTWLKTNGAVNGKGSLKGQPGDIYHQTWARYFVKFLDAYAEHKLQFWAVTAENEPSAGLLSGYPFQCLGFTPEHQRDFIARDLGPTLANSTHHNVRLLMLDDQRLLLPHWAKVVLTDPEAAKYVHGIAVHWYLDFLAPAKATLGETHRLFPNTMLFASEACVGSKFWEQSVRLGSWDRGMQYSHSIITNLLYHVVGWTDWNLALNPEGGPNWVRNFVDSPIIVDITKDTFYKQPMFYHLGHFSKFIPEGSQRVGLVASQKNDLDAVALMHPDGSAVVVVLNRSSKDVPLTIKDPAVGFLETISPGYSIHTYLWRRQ

Test [2] is described as follows: Stat Signaling Pathway (AID 446).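 Further: ME-180 cervical cancer cells given 40 pM IL-6 alongside compound; SIE-controlled beta-lactamase reporter measured as 460/530 nm FRET emission ratio; on the % scale 0 is the no-effect control and ±100 the full control effect.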 As to conditions: ME-180 SIE beta-lactamase reporter, IL-6 stimulated, 5 h; at 7.69 µM (top of the series) unless noted. In outline:
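Overnight-plated ME-180 cells bearing a STAT Inducible Element beta-lactamase reporter; 5 h co-exposure to compound and 40 pM IL-6; values normalized to 300 pM IL-6 and 125 nM JAK inhibitor controls.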

Test [3] has as its target Glucocorticoid receptor (Homo sapiens) (UniProt P04150). Nature of the test: GR-GFP Redistribution (AID 450;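 active means compounds whose dose series gives a full or clear partial fitted curve of increased nuclear translocation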; further: potency means the concentration at half of the fitted maximal effect). Conditions: U2OS GR-GFP nuclear translocation, laser cytometry, 2 h.
The target is the same in test [4]. The test can be described thus: GR-EFC Redistribution (AID 451; calls by dose curve; further: potency means the concentration at half of the fitted maximal effect). Conditions: CHO-K1 GR-EFC translocation, beta-gal luminescence, 2 h. In outline:
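Translocation of GR-ED fusion to nuclear EA restores b-gal, read by luminescence after 1 h room-temperature detection. Engineered CHO-K1 biosensor cells, 1,000/well, exposed 2 h at 37 C to titrations up to 46 uM final.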

The target of test [5] is Mitogen-activated protein kinase 10 (Mus musculus) (UniProt Q61831). Nature of the test: JNK3 AlphaScreen Assay (AID 530).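 Further: kinase came from lysate of stimulated human HepG2 cells; signal reports phosphorylation of biotinylated GST-cJun 1-79 at Ser73 with 10 µM ATP; on the % scale 0 is the no-effect control and ±100 the full control effect.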 As to conditions: JNK3 lysate, c-Jun phosphorylation; series mostly up to 11.4 µM. An outline of the steps:
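Kinase buffer: 20 mM Tris-HCl pH 7.6, 10 mM MgCl2, 1 mM DTT, 0.1 mM Na3VO4, 0.01% Tween-20; ATP 10 uM. Substrate biotin-GST-cJun(1-79), enzyme from activated HepG2 lysates. Detection by Ser73 phospho-antibody AlphaScreen.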
A general note: Alpha assays give light when donor and acceptor beads are brought close together.

Test [6] deals with 3',5'-cyclic-AMP phosphodiesterase 4B (Homo sapiens) (UniProt Q07343). The test can be described thus: qHTS Assay for Inhibitors of PDE-IV (AID 607; active means well fitted activation curve with a large enough effect in the main read-out, with a control signal flat, not every such curve was filed as active; further: % of control where 0% means no effect). Conditions: HEK293 ACTOne CNG channel cells, membrane potential fluorescence; series mostly up to 22.9 µM. In outline:
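Live HEK293 cells with a modified cyclic nucleotide-gated (CNG) channel report intracellular cAMP via membrane-potential dye fluorescence (ex 535/em 590 nm). Endogenous PDE-IV was targeted. Compounds were tested at up to 22.9 uM final; RO 20-1724 100 uM served as control.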
In general terms: Quantitative high-throughput screening tests each substance at several concentrations.

Test [7] is described as follows: AP1 Signaling Pathway (AID 357).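 Further: ME-180 reporter cells stimulated with EGF at its EC50 level; on the % scale 0 is the no-effect control and ±100 the full control effect.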 Conditions: ME-180 AP-1-bla reporter, EGF-induced, beta-lactamase ratio, 5 h; at 7.69 µM (top of the series) unless noted. An outline of the steps: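 AP-1-bla ME-180 cells, Opti-MEM + 0.5% dialyzed FBS, plated overnight 37 °C. Cpd titration + EC50 EGF, 5 h 37 °C. CCF4 2.5 h RT; ex 405, em 460/530 ratio → %activity, AC50.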
Test [8] addresses Cytochrome P450 1A2 (Homo sapiens) (UniProt P05177). Nature of the test: p450-cyp1a2 (AID 410; calls by dose curve; further: potency means the concentration at half of the fitted maximal effect;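 on activity change, negative = inhibition: -100% = full effect of reference inhibitor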). As to conditions: recombinant CYP1A2, luciferin-ME demethylation, luminescence; series mostly up to 11.4 µM. In outline: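 Read-out is luminescence from luciferin produced by CYP1A2 demethylation of Luciferin-ME (100uM, at Km). Detection reagent stopped the 60 min NADPH-dependent reaction; signals were normalized to 57 uM furafylline.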

A short description of test [9]: NFAT Signaling Pathway (AID 444).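 Further: carbachol stimulus at about its EC50 of 1 µM final; on the % scale 0 is the no-effect control and ±100 the full control effect.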 As to conditions: Jurkat NFAT-bla M1, carbachol, beta-lactamase ratio, 5 h; at 7.69 µM (top of the series) unless noted. An outline of the steps:
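Read-out: CCF4 FRET ratio (460 nm/530 nm) after 1 h RT dye loading, used for %activity and AC50 from titration series. Cells: Jurkat NFAT-β-lactamase/M1 line, treated with compound plus 1 uM carbachol for 5 h, 37 °C.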

The target of test [10] is Guanine nucleotide-binding protein G(i) subunit alpha-1 (Homo sapiens) (UniProt P63096). Nature of the test: qHTS Assay for Inhibitors of RGS12 GoLoco Motif Activity (Green Fluorophore) (AID 879; active means well fitted curve in the direction sought with a large enough effect; an effect the other way counts as inactive or inconclusive;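 further: 0% = labeled peptide with Gαi1 and full inhibition = labeled peptide alone without protein; negative values mean loss of peptide binding seen as reduced polarization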). As to conditions: Galphai1/FITC-RGS12 GoLoco peptide, fluorescence polarization; series mostly up to 57.1 µM. In outline:
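A drop in FITC polarization marked displacement of the FITC-tagged RGS12 GoLoco peptide (10 nM) from Gαi1 (50 nM). Compounds were incubated 10 min at room temperature in Tris pH 7.5 buffer containing 150 mM NaCl, 0.1 mM GDP and 0.05% NP40; unlabeled peptide titration served as control.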

Test [11] is described as follows: qHTS Assay for Identification of Small Molecule Agonists for Hypoxia Response Element Signaling Pathway (AID 914; active means well fitted activation curve with a large enough effect in the signal ratio, with a control signal flat, not every such curve was filed as active; the % refers to the signal ratio; further: % of control where 0% means no effect). As to conditions: ME-180 (cervical carcinoma) HRE-bla reporter, beta-lactamase ratio, CoCl2, 17 h; activation: stronger effect = higher value. An outline of the steps: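 A beta-lactamase reporter under hypoxia response element control in ME-180 cells served as the system. Compound titrations plus EC50 CoCl2 ran 17 h at 37 degrees Celsius; AC50 values were fitted from %Activity.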

In test [12] the target is Muscarinic acetylcholine receptor M1 (Rattus norvegicus) (UniProt P08482). Nature of the test: qHTS Assay for Antagonists of Acetylcholine Muscarinic M1 Receptor: Measurement of IP-One Response (AID 944; active means well fitted curve in the direction sought with a large enough effect; an effect the other way counts as inactive or inconclusive; further: nearly all actives have a fitted effect of over 75% in size). As to conditions: CHO-M1 cells, IP-One HTRF, antagonist mode; series mostly up to 46.1 µM. An outline of the steps:
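Antagonism was measured as loss of carbachol-driven (EC80) IP1 accumulation in CHO cells carrying rat M1, using a homogeneous IP-One TR-FRET kit read at 620 and 665 nm.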

For test [13], the target named is Pyruvate kinase (Leishmania mexicana) (UniProt Q27686). Nature of the test: qHTS Validation Assay for Inhibitors of Leishmania Mexicana Pyruvate Kinase (AID 945; active means well fitted curve in the direction sought with a large enough effect; an effect the other way counts as inactive or inconclusive;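 further: 0% = DMSO only neutral control wells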). Conditions: purified L. mexicana pyruvate kinase, enzyme activity, E451W mutant enzyme; series mostly up to 57.5 µM. An outline of the steps:
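Compounds are tested as eight-point concentration series. Reactions contain 0.2 nM LmPYK E451W, 0.5 mM PEP, 0.1 mM ADP, 7 mM MgCl2 and 50 mM KCl at pH 7.2, run 1 h at room temperature, then read by PKLight luminescence.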

The target of test [14] is Pyruvate kinase PKM (Homo sapiens) (UniProt P14618). The test can be described thus: qHTS Assay for Activators of Human Muscle Pyruvate Kinase (AID 954; active means well fitted curve in the direction sought with a large enough effect, not every such curve was filed as active;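 further: 0% = uninhibited enzyme and -100% = no enzyme or full thiadiazolimine inhibition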). As to conditions: purified human muscle pyruvate kinase, luciferase-coupled luminescence, 1 h; series mostly up to 57.5 µM. An outline of the steps:
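Screening used highly purified human pyruvate kinase M2 under submaximal activity, with PEP at its Km and ADP below Km. After an hour at room temperature, ATP was read by luciferase luminescence.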

The target in test [15] is Alpha-galactosidase A (Homo sapiens) (UniProt P06280). The test can be described thus: Counterscreen for Glucocerebrosidase Inhibitors: qHTS Assay for Human alpha-Galactosidase at pH 4.5 (AID 992; active means well fitted curve in the direction sought with a large enough effect; an effect the other way counts as inactive or inconclusive; further: 0% is about no effect). Conditions: purified enzyme, fluorogenic substrate; series mostly up to 76.9 µM. An outline of the steps: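 Each compound is preincubated briefly with 2 nM enzyme before substrate addition (80 uM); plates then sit 20 min at ambient temperature, are quenched with 1M NaOH/1M glycine, and read fluorometrically.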
Chain of Alpha-galactosidase A (Homo sapiens) (P06280 whole entry, looked up): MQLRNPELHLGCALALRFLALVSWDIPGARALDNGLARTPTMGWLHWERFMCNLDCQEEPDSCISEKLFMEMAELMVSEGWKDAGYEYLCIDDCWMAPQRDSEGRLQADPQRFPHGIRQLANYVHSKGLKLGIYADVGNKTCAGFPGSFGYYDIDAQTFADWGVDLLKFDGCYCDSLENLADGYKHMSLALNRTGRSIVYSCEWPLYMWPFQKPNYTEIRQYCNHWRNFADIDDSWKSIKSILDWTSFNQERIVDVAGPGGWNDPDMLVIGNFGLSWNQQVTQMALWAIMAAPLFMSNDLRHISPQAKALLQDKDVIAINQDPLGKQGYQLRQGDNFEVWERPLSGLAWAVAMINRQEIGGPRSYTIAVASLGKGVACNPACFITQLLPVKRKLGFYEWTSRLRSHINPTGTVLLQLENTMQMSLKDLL

Test [16] concerns the target alpha-glucosidase (Oryza sativa, rice) (UniProt Q653V4). The test can be described thus: Counterscreen for Glucocerebrosidase Inhibitors: qHTS Assay for Rice alpha-Glucosidase at pH 5.0 (AID 997; active means well fitted curve in the direction sought with a large enough effect; an effect the other way counts as inactive or inconclusive;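 further: 0% = full activity with enzyme and -100% = basal without enzyme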). As to conditions: rice alpha-glucosidase enzyme activity; series mostly up to 76.9 µM. In outline: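 Endpoint fluorogenic assay at pH 5.0: compounds (0.7 nM to 77 uM) titrated against 4 nM rice enzyme and 400 uM 4-MU-alpha-glucoside for 20 min at room temperature; NaOH/glycine stop, read ex 365/em 440 nm, Hill-fitted AC50.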
In general terms: Counterscreens check selectivity or assay interference.

The target of test [17] is Cytochrome P450 3A4 (Homo sapiens) (UniProt P08684). Nature of the test: qHTS Assay for Activators of Cytochrome P450 3A4 (AID 885; active means well fitted curve in the direction sought with a large enough effect; an effect the other way counts as inactive or inconclusive; further: nearly all actives have a fitted effect of over 65% in size). As to conditions: recombinant CYP3A4, Luciferin-PPXE luminescence, 60 min; series mostly up to 11.4 µM. An outline of the steps: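 Using 20nM recombinant human CYP3A4 in potassium phosphate (200mM), substrate Luciferin-PPXE at 25uM, luminescent luciferin detection followed a 60-min RT NADPH reaction; data scaled to 57 uM ketoconazole.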
Chain of Cytochrome P450 3A4 (Homo sapiens) (P08684 whole entry, looked up): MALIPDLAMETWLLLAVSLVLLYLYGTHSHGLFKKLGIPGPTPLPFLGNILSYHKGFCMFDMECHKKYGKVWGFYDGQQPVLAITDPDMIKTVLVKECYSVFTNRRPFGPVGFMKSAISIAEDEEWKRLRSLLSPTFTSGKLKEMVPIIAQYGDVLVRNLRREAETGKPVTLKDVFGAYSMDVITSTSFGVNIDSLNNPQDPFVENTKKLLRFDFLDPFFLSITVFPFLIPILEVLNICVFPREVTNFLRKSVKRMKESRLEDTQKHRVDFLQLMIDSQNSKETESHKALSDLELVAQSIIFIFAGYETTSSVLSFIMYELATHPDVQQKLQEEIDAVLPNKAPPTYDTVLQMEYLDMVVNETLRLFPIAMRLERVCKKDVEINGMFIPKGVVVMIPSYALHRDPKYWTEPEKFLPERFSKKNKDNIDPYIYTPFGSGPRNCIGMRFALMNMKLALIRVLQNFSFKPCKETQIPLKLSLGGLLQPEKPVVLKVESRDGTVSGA

Test [18] can be described thus: qHTS Assay for Identification of Small Molecule Agonists for Thrombopoietin (TPO) Signaling Pathway (AID 917; active means well fitted curve in the direction sought with a large enough effect; an effect the other way counts as inactive or inconclusive; further: on the % scale 0 is the no-effect control and ±100 the full control effect). Conditions: TPO signaling pathway reporter cells, agonist qHTS, stimulated with TPO at its EC50; series mostly up to 38.5 µM. An outline of the steps: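 Stimulation at the TPO EC50 (26 pM final) was used to detect activators. Ba/F3 mouse cells bearing human TPO receptor and a luciferase reporter under the Glycoprotein IIb promoter were exposed to compounds for 24 hrs at 37 C.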

A number with no mark means an inactive call. Records with an inconclusive call do not appear. Active and inactive are the calls of the source. Unless noted, the call rests on the fitted dose curve; in most records, active means well fitted curve in either direction with a large enough effect (not every such curve was filed as active); inconclusive means small, poorly fitted or top-dose-only effect, or another doubt; inactive means flat fitted curve, though single readings scatter.

Chain of 3',5'-cyclic-AMP phosphodiesterase 4B (Homo sapiens) (Q07343 whole entry, looked up): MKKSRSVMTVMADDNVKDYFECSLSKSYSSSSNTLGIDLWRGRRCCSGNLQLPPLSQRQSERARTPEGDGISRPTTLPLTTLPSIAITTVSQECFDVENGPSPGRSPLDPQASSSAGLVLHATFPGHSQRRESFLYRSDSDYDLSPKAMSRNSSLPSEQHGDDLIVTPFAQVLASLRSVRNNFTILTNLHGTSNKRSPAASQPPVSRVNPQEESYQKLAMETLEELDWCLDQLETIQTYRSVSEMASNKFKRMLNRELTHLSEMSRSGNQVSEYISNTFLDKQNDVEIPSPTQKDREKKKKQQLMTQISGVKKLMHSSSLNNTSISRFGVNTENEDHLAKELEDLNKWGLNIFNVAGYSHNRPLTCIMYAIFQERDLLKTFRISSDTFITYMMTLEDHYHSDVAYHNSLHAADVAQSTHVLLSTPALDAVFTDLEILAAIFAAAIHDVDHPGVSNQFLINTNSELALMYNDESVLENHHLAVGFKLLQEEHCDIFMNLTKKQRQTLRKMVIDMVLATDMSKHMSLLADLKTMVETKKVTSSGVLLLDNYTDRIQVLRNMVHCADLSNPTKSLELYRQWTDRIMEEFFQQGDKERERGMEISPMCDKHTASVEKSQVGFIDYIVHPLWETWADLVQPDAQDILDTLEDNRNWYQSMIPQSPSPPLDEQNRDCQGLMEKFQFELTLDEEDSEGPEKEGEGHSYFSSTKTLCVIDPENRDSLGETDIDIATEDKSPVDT
Chain of Pyruvate kinase PKM (Homo sapiens) (P14618 whole entry, looked up): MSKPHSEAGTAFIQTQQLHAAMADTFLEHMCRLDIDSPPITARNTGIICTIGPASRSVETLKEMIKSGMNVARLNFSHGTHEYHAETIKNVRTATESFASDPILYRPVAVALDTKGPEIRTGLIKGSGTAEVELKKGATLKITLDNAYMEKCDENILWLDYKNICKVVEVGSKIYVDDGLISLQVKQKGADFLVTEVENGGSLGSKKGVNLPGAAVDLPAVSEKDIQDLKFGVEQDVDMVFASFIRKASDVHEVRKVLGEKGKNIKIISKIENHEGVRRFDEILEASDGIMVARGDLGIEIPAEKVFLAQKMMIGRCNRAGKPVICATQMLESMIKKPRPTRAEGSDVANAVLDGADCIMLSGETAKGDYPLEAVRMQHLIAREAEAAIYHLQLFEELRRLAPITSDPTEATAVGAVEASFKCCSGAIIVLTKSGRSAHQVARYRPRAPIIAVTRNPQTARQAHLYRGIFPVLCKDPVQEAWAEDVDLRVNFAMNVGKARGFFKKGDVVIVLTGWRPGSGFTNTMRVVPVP
Chain of Guanine nucleotide-binding protein G(i) subunit alpha-1 (Homo sapiens) (P63096 whole entry, looked up): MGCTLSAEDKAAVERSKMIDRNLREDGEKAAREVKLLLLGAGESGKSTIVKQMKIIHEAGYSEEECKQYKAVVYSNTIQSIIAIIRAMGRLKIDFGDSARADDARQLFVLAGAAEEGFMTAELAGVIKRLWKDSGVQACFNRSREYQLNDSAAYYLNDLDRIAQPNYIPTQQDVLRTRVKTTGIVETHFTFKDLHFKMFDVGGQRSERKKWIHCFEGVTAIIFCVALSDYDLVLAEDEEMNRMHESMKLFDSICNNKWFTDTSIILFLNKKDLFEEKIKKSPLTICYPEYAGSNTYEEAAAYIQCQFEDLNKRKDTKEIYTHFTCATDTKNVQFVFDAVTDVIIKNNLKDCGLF
Chain of Glucocorticoid receptor (Homo sapiens) (P04150 whole entry, looked up): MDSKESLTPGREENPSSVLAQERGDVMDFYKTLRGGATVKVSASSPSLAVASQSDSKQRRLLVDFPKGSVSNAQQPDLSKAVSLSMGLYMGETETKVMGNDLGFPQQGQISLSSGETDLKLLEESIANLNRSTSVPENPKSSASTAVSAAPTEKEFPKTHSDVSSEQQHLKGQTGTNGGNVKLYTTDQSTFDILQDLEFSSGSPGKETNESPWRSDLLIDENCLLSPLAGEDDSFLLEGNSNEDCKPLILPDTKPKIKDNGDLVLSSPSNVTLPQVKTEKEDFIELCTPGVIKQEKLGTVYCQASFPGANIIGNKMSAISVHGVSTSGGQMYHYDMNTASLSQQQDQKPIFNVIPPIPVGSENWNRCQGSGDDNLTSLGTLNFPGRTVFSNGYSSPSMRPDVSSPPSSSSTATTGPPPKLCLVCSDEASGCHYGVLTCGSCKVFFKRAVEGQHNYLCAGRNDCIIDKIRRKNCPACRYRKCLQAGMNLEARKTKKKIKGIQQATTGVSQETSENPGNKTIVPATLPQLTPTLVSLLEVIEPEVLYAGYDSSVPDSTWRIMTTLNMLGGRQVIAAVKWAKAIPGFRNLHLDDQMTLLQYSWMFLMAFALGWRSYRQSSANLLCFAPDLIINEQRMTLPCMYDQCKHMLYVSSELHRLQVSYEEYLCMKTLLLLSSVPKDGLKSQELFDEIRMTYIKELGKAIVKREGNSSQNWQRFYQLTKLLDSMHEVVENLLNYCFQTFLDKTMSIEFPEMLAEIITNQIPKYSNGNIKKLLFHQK
Chain of Cytochrome P450 1A2 (Homo sapiens) (P05177 whole entry, looked up): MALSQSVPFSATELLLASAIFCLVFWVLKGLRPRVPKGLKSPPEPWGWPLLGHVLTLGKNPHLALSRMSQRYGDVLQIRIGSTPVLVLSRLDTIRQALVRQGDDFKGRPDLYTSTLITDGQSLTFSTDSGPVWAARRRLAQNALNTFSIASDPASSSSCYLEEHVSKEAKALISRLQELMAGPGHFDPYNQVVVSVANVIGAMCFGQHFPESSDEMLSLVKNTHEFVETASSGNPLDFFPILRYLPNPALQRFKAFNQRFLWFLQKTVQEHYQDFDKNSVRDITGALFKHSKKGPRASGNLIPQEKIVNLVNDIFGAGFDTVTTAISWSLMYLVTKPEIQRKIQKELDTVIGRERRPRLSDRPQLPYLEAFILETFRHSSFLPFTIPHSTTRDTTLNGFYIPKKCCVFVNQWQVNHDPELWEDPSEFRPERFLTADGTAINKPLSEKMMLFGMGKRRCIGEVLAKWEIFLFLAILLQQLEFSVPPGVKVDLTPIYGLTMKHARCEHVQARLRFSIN
Chain of Pyruvate kinase (Leishmania mexicana) (Q27686 2-499 E452W): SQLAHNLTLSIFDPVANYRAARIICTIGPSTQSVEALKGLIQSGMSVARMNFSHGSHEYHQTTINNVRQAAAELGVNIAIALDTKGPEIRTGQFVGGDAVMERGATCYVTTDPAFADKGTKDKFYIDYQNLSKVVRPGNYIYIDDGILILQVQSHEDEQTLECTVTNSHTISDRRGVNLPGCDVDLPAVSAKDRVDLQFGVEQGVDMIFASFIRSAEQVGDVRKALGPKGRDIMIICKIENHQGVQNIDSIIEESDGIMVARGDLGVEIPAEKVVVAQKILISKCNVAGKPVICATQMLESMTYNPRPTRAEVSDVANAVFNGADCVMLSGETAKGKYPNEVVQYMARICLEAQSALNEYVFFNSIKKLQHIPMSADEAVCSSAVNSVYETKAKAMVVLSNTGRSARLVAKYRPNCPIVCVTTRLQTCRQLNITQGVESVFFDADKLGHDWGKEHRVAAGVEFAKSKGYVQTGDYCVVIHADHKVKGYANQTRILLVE

Turning to `COC(=O)CC[C@@H](C)[C@@H]1CC[C@@H]2[C@@H]3CC[C@H]4C[C@@H](O)CC[C@@]4(C)[C@@H]3CC[C@]21C`, the results for the Potency in test [1], in test [3] and in test [4] were above 11.4 µM, above 46 µM and above 9.22 µM, respectively. Further, the activity, negative = inhibition in [2] was 23.8%. Moreover, the Potency result in [5] and in [6] was “inactive” each time.
On to `C[N+]1(NCC[N@@+]2(C)CCc3ccccc3C2)CCCCC1`, for which the activity change, negative = inhibition was -4.59% in test [7] and -23.2% in test [9]. Also, the Potency result in test [8], in test [5] and in test [6] was “inactive” throughout. For the same molecule, the activity, negative = inhibition in [2] was 7.24%. Further, the values for the Potency in [3] and in test [4] were above 46 µM and above 9.22 µM, respectively.
Turning to `CC(C)/C(=N/[N+](C)(C)C)c1ccccc1`, the activity change, negative = inhibition in [7] was 3.83%; in [8], -16.2% [at 2.29 µM]; in test [9], -1.16%. For the same molecule, the activity, negative = inhibition in test [2] is 0.141%. For the same molecule, the Potency in test [3] is above 46 µM; in test [4] it was above 9.22 µM. Besides, the Potency entry in test [5] and in test [6] was “inactive” in each case.
For `CSc1ccc(NC(=O)Nc2cc(C)ccn2)cc1`, the activity change, negative = inhibition in test [7] was 0.23%; in test [9], -18.9%. For the same molecule, the Potency is 0.501 µM (active) in test [8], above 46 µM in test [3] and above 9.22 µM in [4]. Further, in [2], the activity, negative = inhibition is -7.77%. Besides, the Potency entry in test [5] and in [6] was “inactive” each time.
Turning to `CN1CCc2cc(Cl)c(O)cc2[C@H](c2ccccc2)C1`, the activity change, negative = inhibition in test [7] is 15.7% [at 38 µM]; in [9], -3.81% [at 38 µM]. Besides, the figures for the Potency in test [8], in [3] and in test [4] were 31.6 µM (active), above 46 µM and above 46 µM, respectively. In addition, the activity, negative = inhibition in test [2] is 19.6% [at 38 µM]. For the same molecule, the Potency result in test [5], in test [6], in [12] and in test [16] was “inactive” in each case. Moreover, the call in test [10], in [13], in [14] and in [15] was inactive. Moreover, in [11], the activation was -21.3%.
In the case of `O=C(O)/C=C\c1cnc[nH]1`, the activity change, negative = inhibition was 4.19% [at 38 µM] in test [7] and 9.72% [at 38 µM] in test [9]. Further, the Potency entry in test [8], in [5], in [6], in test [17], in test [12] and in test [16] was “inactive” in each case. In addition, the activity, negative = inhibition in test [2] is 3.14% [at 38 µM]. Moreover, the Potency in [3] and in test [4] was above 46 µM in each case. The result in test [10], in test [18], in [14] and in [15] was inactive. Further, in test [11], the activation is -4.56%.
For the molecule `Oc1ccc([C@@H]2CNCCc3c2cc(O)c(O)c3Cl)cc1`, the figures for the activity change, negative = inhibition in test [7] and in test [9] were -5.37% [at 38 µM] and 1.42% [at 38 µM], respectively. The Potency entry in test [8], in test [5], in test [6], in test [17] and in [16] was “inactive” throughout. Further, the activity, negative = inhibition in test [2] is 18.7% [at 38 µM]. Also, the Potency in test [3] and in test [4] was above 46 µM throughout. For the same molecule, the call in test [10], in test [13], in test [14] and in [15] was inactive.
On to `O=C1C=C(N2CCN(c3ccccn3)CC2)C(=O)c2c(O)ccc(O)c21`, for which the Potency was above 11.4 µM in test [1], above 46 µM in test [3] and above 9.22 µM in [4]. In addition, the activity, negative = inhibition in [2] was -4.42%. Besides, in [6], the Potency result was “inactive”.
For the molecule `CC(CO)(CO)N=Cc1cc(I)cc(I)c1O`, the Potency in test [1] was above 11.4 µM; in test [3] it was above 46 µM; in test [4] it was above 9.22 µM. Moreover, in [2], the activity, negative = inhibition was -24.6%. Moreover, the Potency entry in [5] and in [6] was “inactive” each time.
